Measured values from PubChem BioAssay AID1159580 (chemical genetic matrix, 2015).
Screen size: about 5,500 compounds; about 2,000 (36%) were called active. Not shown: some 18% with an inconclusive outcome. No stated cut-off is given here; in the data, active means normalized growth mostly below about 0.91 (no sharp cut-off); inconclusive means no clear call, values can overlap the other calls; inactive means mostly above about 0.92. The list shows a part of the results.

Assay: chemical genetic growth profiling, strain panel (AID 1159580);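 further: tested at 20 µM; growth read once vehicle control cultures reached saturation at 30 °C; 1 = growth at the plate median or of vehicle wells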
Details: growth OD

Measured: normalized growth

CC(=O)Oc1cc(OC(C)=O)c2c(=O)c(-c3ccccc3)coc2c1
inactive: S. cerevisiae deletion strains, locus YAL013W, strain DEP1, stronger effect = lower value 0.995 | S. cerevisiae deletion strains, locus YBR021W, strain FUR4, stronger effect = lower value 0.978 | S. cerevisiae deletion strains, locus YBR229C, strain ROT2, stronger effect = lower value 1 | S. cerevisiae deletion strains, locus YCL029C, strain bik1, stronger effect = lower value 1 | S. cerevisiae deletion strains, locus YDL035C, strain GPR1, stronger effect = lower value 0.997 | S. cerevisiae deletion strains, locus YDL074C, strain BRE1, stronger effect = lower value 0.989 | S. cerevisiae deletion strains, locus YDL101C, strain DUN1, stronger effect = lower value 1.01 | S. cerevisiae deletion strains, locus YDL134C, strain PPH21, stronger effect = lower value 1.01 | S. cerevisiae deletion strains, locus YDL185W, strain tfp1, stronger effect = lower value 0.998 | S. cerevisiae deletion strains, locus YDL192W, strain arf1, stronger effect = lower value 0.993 | S. cerevisiae deletion strains, locus YDR101C, strain arx1, stronger effect = lower value 0.982 | S. cerevisiae deletion strains, locus YDR150W, strain NUM1, stronger effect = lower value 1.02 | S. cerevisiae deletion strains, locus YDR162C, strain NBP2, stronger effect = lower value 1.01 | S. cerevisiae deletion strains, locus YDR318W, strain mcm21, stronger effect = lower value 0.982 | S. cerevisiae deletion strains, locus YDR388W, stronger effect = lower value 1 | S. cerevisiae deletion strains, locus YDR502C, strain sam2, stronger effect = lower value 0.978 | S. cerevisiae deletion strains, locus YEL061C, strain CIN8, stronger effect = lower value 1.01 | S. cerevisiae deletion strains, locus YER110C, stronger effect = lower value 0.992 | S. cerevisiae deletion strains, locus YER155C, strain BEM2, stronger effect = lower value 1.01 | S. cerevisiae deletion strains, locus YER167W, strain BCK2, stronger effect = lower value 1.02 | S. cerevisiae deletion strains, locus YGL078C, strain dbp3, stronger effect = lower value 0.991 | S. cerevisiae deletion strains, locus YGL086W, strain mad1, stronger effect = lower value 1 | S. cerevisiae deletion strains, locus YGL248W, strain PDE1, stronger effect = lower value 1.01 | S. cerevisiae deletion strains, locus YGR078C, strain PAC10, stronger effect = lower value 1 | S. cerevisiae deletion strains, locus YGR135W, strain pre9, stronger effect = lower value 0.985 | S. cerevisiae deletion strains, locus YGR229C, strain SMI1, stronger effect = lower value 1.02 | S. cerevisiae deletion strains, locus YGR252W, strain gcn5, stronger effect = lower value 0.888 | S. cerevisiae deletion strains, locus YHR030C, strain SLT2, stronger effect = lower value 1.01 | S. cerevisiae deletion strains, locus YHR079C, strain IRE1 (second series), stronger effect = lower value 0.98 | S. cerevisiae deletion strains, locus YHR094C, strain hxt1, stronger effect = lower value 0.988 | S. cerevisiae deletion strains, locus YHR129C, strain ARP1, stronger effect = lower value 1 | S. cerevisiae deletion strains, locus YHR200W, strain rpn10, stronger effect = lower value 1 | S. cerevisiae deletion strains, locus YIL066C, strain RNR3, stronger effect = lower value 1.02 | S. cerevisiae deletion strains, locus YIL073C, strain SPO22, stronger effect = lower value 1 | S. cerevisiae deletion strains, locus YIL125W, strain kgd1, stronger effect = lower value 0.992 | S. cerevisiae deletion strains, locus YIR030C, strain dcg1, stronger effect = lower value 1 | S. cerevisiae deletion strains, locus YJL095W, strain BCK1, stronger effect = lower value 1.01 | S. cerevisiae deletion strains, locus YJL134W, strain LCB3, stronger effect = lower value 1.01 | S. cerevisiae deletion strains, locus YJL168C, strain set2, stronger effect = lower value 1 | S. cerevisiae deletion strains, locus YJL187C, strain SWE1 (second series), stronger effect = lower value 1 | S. cerevisiae deletion strains, locus YJR043C, strain POL32, stronger effect = lower value 0.987 | S. cerevisiae deletion strains, locus YJR075W, strain HOC1, stronger effect = lower value 1.02 | S. cerevisiae deletion strains, locus YKL009W, strain mrt4, stronger effect = lower value 1.02 | S. cerevisiae deletion strains, locus YKL068W, stronger effect = lower value 0.993 | S. cerevisiae deletion strains, locus YKL085W, strain MDH1 (second series), stronger effect = lower value 0.982 | S. cerevisiae deletion strains, locus YKL085W, strain MDH1, stronger effect = lower value 0.982 | S. cerevisiae deletion strains, locus YKL190W, strain CNB1, stronger effect = lower value 1.03 | S. cerevisiae deletion strains, locus YKR001C, strain vps1, stronger effect = lower value 0.944 | S. cerevisiae deletion strains, locus YLR039C, strain RIC1, stronger effect = lower value 0.901 | S. cerevisiae deletion strains, locus YLR058C, strain SHM2, stronger effect = lower value 1.01 | S. cerevisiae deletion strains, locus YLR102C, strain apc9, stronger effect = lower value 1 | S. cerevisiae deletion strains, locus YLR262C, strain YPT6, stronger effect = lower value 0.913 | S. cerevisiae deletion strains, locus YLR268W, strain sec22, stronger effect = lower value 0.983 | S. cerevisiae deletion strains, locus YLR330W, strain CHS5, stronger effect = lower value 1.01 | S. cerevisiae deletion strains, locus YLR342W, strain FKS1 (second series), stronger effect = lower value 0.966 | S. cerevisiae deletion strains, locus YLR371W, strain rom2, stronger effect = lower value 1 | S. cerevisiae deletion strains, locus YLR418C, strain cdc73, stronger effect = lower value 0.891 | S. cerevisiae deletion strains, locus YML016C, strain PPZ1, stronger effect = lower value 1.02 | S. cerevisiae deletion strains, locus YML032C, strain rad52, stronger effect = lower value 1 | S. cerevisiae deletion strains, locus YML124C, strain tub3, stronger effect = lower value 0.995 | S. cerevisiae deletion strains, locus YMR078C, strain ctf18, stronger effect = lower value 1 | S. cerevisiae deletion strains, locus YMR223W, strain ubp8, stronger effect = lower value 0.992 | S. cerevisiae deletion strains, locus YMR263W, strain SAP30, stronger effect = lower value 1 | S. cerevisiae deletion strains, locus YMR307W, strain GAS1, stronger effect = lower value 0.858 | S. cerevisiae deletion strains, locus YNL067W, strain RPL9B, stronger effect = lower value 1 | S. cerevisiae deletion strains, locus YNL128W, strain TEP1, stronger effect = lower value 1.03 | S. cerevisiae deletion strains, locus YNL153C, strain GIM3, stronger effect = lower value 1.02 | S. cerevisiae deletion strains, locus YNL233W, strain BNI4, stronger effect = lower value 1.02 | S. cerevisiae deletion strains, locus YNL250W, strain rad50, stronger effect = lower value 0.974 | S. cerevisiae deletion strains, locus YNL271C, strain bni1, stronger effect = lower value 0.991 | S. cerevisiae deletion strains, locus YNL298W, strain CLA4, stronger effect = lower value 0.999 | S. cerevisiae deletion strains, locus YNL307C, strain MCK1, stronger effect = lower value 0.932 | S. cerevisiae deletion strains, locus YNL322C, strain KRE1, stronger effect = lower value 1.01 | S. cerevisiae deletion strains, locus YNR052C, strain pop2, stronger effect = lower value 0.989 | S. cerevisiae deletion strains, locus YOL006C, strain TOP1, stronger effect = lower value 0.991 | S. cerevisiae deletion strains, locus YOL012C, strain htz1 0.735 | S. cerevisiae deletion strains, locus YOL147C, strain pex11, stronger effect = lower value 0.994 | S. cerevisiae deletion strains, locus YOR061W, strain CKA2, stronger effect = lower value 1.02 | S. cerevisiae deletion strains, locus YOR069W, strain VPS5, stronger effect = lower value 1.01 | S. cerevisiae deletion strains, locus YOR136W, strain idh2, stronger effect = lower value 0.997 | S. cerevisiae deletion strains, locus YOR144C, strain elg1, stronger effect = lower value 1 | S. cerevisiae deletion strains, locus YOR184W, strain ser1, stronger effect = lower value 0.986 | S. cerevisiae deletion strains, locus YOR316C, strain cot1, stronger effect = lower value 1 | S. cerevisiae deletion strains, locus YPL055C, strain LGE1, stronger effect = lower value 0.991 | S. cerevisiae deletion strains, locus YPL241C, strain CIN2, stronger effect = lower value 1.01 | S. cerevisiae deletion strains, locus YPR119W, strain clb2, stronger effect = lower value 0.999 | S. cerevisiae deletion strains, locus YPR141C, strain kar3, stronger effect = lower value 0.979 | S. cerevisiae deletion strains, locus YPR163C, strain tif3, stronger effect = lower value 0.994 | S. cerevisiae deletion strains, locus YPR167C, strain met16, stronger effect = lower value 0.996 | S. cerevisiae deletion strains, strain wtn01, stronger effect = lower value 0.984 | S. cerevisiae strains, strain wild type, stronger effect = lower value 1.01
